Measurements: PubChem BioAssay (EPA / NIEHS)
Records with an inconclusive call do not appear. Activity calls are given as the source filed them. How the source made its calls: active means hit-call score of the fitted dose curve at least 0.9, where 1 is the maximum; inconclusive means response in the unintended direction; inactive means score below 0.9.

What follows are compounds tested against Glucocorticoid receptor (Homo sapiens) (UniProt P04150) (assay: ATG_GR_TRANS: Attagene TRANS-FACTORIAL HepG2 Assay for human Glucocorticoid Receptor (GR) (AID 2282978;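 further: activators score as hits since higher reporter transcript over DMSO is fitted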)). Details: HepG2 Attagene TRANS GR reporter, mRNA transcription.
Chain of Glucocorticoid receptor (Homo sapiens) (P04150 whole entry, looked up): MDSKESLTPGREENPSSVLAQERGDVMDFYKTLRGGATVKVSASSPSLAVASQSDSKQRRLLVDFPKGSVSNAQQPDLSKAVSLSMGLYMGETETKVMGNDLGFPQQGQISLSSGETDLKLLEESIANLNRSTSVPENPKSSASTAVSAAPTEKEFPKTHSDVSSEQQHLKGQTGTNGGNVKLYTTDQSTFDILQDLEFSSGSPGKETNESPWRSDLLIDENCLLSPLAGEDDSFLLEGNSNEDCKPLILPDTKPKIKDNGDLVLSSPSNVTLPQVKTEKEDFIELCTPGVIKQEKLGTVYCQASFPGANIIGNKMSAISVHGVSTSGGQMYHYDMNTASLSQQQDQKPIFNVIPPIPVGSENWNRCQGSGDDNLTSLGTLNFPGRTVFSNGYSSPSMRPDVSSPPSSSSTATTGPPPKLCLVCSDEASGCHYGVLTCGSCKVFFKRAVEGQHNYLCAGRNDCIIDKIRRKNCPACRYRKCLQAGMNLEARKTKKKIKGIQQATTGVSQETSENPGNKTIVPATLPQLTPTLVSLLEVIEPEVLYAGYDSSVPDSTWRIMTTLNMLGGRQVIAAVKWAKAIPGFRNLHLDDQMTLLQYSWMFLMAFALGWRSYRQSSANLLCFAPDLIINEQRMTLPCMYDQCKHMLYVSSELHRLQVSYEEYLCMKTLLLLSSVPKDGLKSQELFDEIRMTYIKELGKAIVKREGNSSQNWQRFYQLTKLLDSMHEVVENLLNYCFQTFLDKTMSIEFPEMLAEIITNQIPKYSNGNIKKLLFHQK
In short: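 Multiplexed TRANS reporter system, HepG2; 24 h exposure; RNA → oligo(dT) RT → reporter-specific PCR → 6-FAM primer extension → HpaI cut → CE fluorescence. Gain-of-signal vs DMSO.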

outcome, inactive:
O=Nc1ccc(O)cc1
COCc1c(C(C)C)nc(C(C)C)c(/C=C/[C@@H](O)C[C@@H](O)CC(=O)O)c1-c1ccc(F)cc1
SCCc1cnccn1

Each compound was assayed against Bile acid receptor (Homo sapiens) (UniProt Q96RI1) (assay: ATG_FXR_TRANS: Attagene TRANS-FACTORIAL HepG2 Assay for Farnesoid X Receptor (FXR) (AID 2282979;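 further: hits raise reporter mRNA above DMSO so AC50 marks FXR activation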)). Details: HepG2 Attagene TRANS FXR-GAL4 reporter transcription.
Chain of Bile acid receptor (Homo sapiens) (Q96RI1 whole entry, looked up, the tested form may be a part): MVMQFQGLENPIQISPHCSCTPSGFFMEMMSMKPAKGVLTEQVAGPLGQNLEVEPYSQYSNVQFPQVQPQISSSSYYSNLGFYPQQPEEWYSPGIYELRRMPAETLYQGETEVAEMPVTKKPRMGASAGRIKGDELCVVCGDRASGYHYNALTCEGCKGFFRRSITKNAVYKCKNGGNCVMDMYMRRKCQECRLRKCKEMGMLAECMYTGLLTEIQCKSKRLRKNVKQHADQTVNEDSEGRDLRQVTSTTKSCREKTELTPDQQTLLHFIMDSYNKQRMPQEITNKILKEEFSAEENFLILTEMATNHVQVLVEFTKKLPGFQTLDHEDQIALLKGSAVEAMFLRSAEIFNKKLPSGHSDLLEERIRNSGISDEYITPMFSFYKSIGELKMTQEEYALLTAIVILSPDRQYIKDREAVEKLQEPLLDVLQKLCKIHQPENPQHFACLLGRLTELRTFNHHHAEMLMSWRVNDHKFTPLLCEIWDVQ
In short: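 HepG2 cells transiently transfected with reporter constructs in which a chimeric FXR-GAL4 protein drives a GAL4-UAS reporter; 24 h compound exposure. Reporter mRNA measured by RT-PCR, FAM labelling, HpaI digestion and capillary electrophoresis; gain-of-signal versus DMSO.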

outcome, inactive:
CC1=Nc2ccc3ccccc3c2C1(C)C
O=S(=O)(O)c1cc(S(=O)(=O)O)c2ccc3c(S(=O)(=O)O)cc(S(=O)(=O)O)c4ccc1c2c43
CC(=O)OCC(C)OC(C)=O (configuration not stated)
c1cc(N(CC2CO2)CC2CO2)ccc1OCC1CO1 (configuration not stated)
CC(C)=CCCC(C)C=O (configuration not stated)
CCCCCCCCCCCCCCCC[N+](C)(C)CC
C(=CC=Nc1ccccc1)C=CNc1ccccc1

These compounds were tested against Oxysterols receptor LXR-alpha (Homo sapiens) (UniProt Q13133) (assay: ATG_LXRa_TRANS: Attagene TRANS-FACTORIAL HepG2 Assay for human Liver X Receptor alpha (LXRa) (AID 2282980)). Details: HepG2 Attagene TRANS reporter, LXRa transactivation.
Chain of Oxysterols receptor LXR-alpha (Homo sapiens) (Q13133 whole entry, looked up, the tested form may be a part): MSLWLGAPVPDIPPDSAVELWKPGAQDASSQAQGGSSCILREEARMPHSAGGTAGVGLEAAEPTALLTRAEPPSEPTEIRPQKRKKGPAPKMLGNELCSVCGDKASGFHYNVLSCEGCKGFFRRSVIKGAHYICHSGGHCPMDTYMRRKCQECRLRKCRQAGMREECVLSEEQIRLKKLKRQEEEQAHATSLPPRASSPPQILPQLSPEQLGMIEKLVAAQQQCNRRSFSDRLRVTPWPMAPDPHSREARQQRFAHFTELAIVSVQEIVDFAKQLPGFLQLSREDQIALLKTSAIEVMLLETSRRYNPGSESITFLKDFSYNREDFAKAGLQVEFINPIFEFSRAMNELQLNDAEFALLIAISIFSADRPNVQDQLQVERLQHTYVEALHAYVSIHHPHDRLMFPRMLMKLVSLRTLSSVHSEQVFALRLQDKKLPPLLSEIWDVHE
In short: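 HepG2 cells were transiently transfected with multiplexed reporter units driven by chimeric LXRa–GAL4 fusion proteins, then dosed for 24 h. Reporter mRNA was quantified by RT-PCR, fluorescent labelling and capillary electrophoresis; gain of signal fitted against DMSO baseline.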

outcome, inactive:
CC1=Nc2ccc3ccccc3c2C1(C)C
O=S(=O)(O)c1cc(S(=O)(=O)O)c2ccc3c(S(=O)(=O)O)cc(S(=O)(=O)O)c4ccc1c2c43
CC(=O)OCC(C)OC(C)=O (configuration not stated)
c1cc(N(CC2CO2)CC2CO2)ccc1OCC1CO1 (configuration not stated)
CC(C)=CCCC(C)C=O (configuration not stated)
CCCCCCCCCCCCCCCC[N+](C)(C)CC
C(=CC=Nc1ccccc1)C=CNc1ccccc1
